In PubChem BioAssay (NCATS) one finds outcome and Potency data, which are given here for 25 compounds.

Structures are written as SMILES. Inconclusive results are not listed. Activity calls are given as the source filed them. The call rests on the fitted dose curve; in most records, active means well fitted curve in the direction sought with a large enough effect; inconclusive means small, poorly fitted or top-dose-only effect, or another doubt; inactive means no such curve, though single readings can be large; an effect the other way counts as inactive or inconclusive.

Assay [1] concerns HACAT. The assay can be described thus: qHTS assay to identify novel small-molecules to repurpose for Merkel cell carcinoma treatment (AID 1296009). Further: nearly all actives have a fitted effect of over 60% in size. Further: potency means the concentration at half of the fitted maximal effect. To be noted: MCC and control cell lines, CellTiter-Glo viability, 72 h; at 44.8 µM (top of the series) unless noted. In outline:
(§1)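 Cell viability measured by CellTiter-Glo following 72 hr compound treatment at 37 degree celsius, with NPC and MIPE libraries tested in 8- and 11-point concentration series.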
(In general: Quantitative high-throughput screening tests each substance at several concentrations.)

In assay [2] the test system is MCC-13. The description is as above. To be noted: MCC and control cell lines, CellTiter-Glo viability, 72 h; series mostly up to 46 µM. In outline: as §1
Assay [3] deals with MCC-26. The description is as above. To be noted: MCC and control cell lines, CellTiter-Glo viability, 72 h; series mostly up to 46 µM. The gist of the method: as §1
In general terms: ATP-based viability assays read luminescence as a measure of living cells.

For assay [4], the system named is MKL-1. Described as above. The settings on record: MCC and control cell lines, CellTiter-Glo viability, 72 h; series mostly up to 46 µM. The gist of the method: as §1
Assay [5] relates to MKL-2. The assay is described as above. To be noted: MCC and control cell lines, CellTiter-Glo viability, 72 h; series mostly up to 46 µM. The gist of the method:
as §1

The test system of assay [6] is NIH3T3. Described as above. To be noted: MCC and control cell lines, CellTiter-Glo viability, 72 h; at 44.8 µM (top of the series) unless noted. In outline:
as §1

Assay [7] deals with UISO. The assay is described as above. The settings on record: MCC and control cell lines, CellTiter-Glo viability, 72 h; series mostly up to 46 µM. In outline: as §1
For assay [8], the system named is WaGa. The assay is described as above. The settings on record: MCC and control cell lines, CellTiter-Glo viability, 72 h; series mostly up to 46 µM. In outline:
as §1

Assay [9] relates to C33A. The experiment in a line: Primary qHTS to identify gynecologic anti-cancer compounds using libraries of approved drugs and bioactive compounds (AID 1345084). Further: nearly all actives have a fitted effect of over 55% in size. To be noted: Gynecologic cancer cell panel viability, ATPlite luminescence, 48 h; series mostly up to 57.5 µM. The gist of the method:
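In this quantitative HTS, cell killing is estimated from loss of ATP-dependent luciferase light. Cells see five compound concentrations over a 48 h exposure.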

For assay [10], the system named is HEK293T. The assay can be described thus: qHTS assay to identify novel small-molecules to repurpose for Merkel cell carcinoma treatment (AID 1296009). Further: nearly all actives have a fitted effect of over 60% in size. Further: potency means the concentration at half of the fitted maximal effect. To be noted: MCC and control cell lines, CellTiter-Glo viability, 72 h; at 44.8 µM (top of the series). The gist of the method: as §1

As for `O=c1[nH]c2cc(Cl)ccc2n1C1CCNCC1`, the call in assay [1] and in [6] was inactive. Further, the Potency result in assay [2], in assay [3], in assay [4], in assay [5], in assay [7] and in assay [8] was “inactive” throughout. Further, in assay [9], the Potency result is “inactive”.
Turning to `Nc1ccc(N)cc1`, the outcome in assay [1] was inactive. In addition, the Potency entry in [2], in [3], in assay [4], in assay [5], in [7] and in assay [8] was “inactive” in each case. Besides, in assay [9], the Potency entry is “inactive”.
For the compound `CCCC[N+]1(C)[C@@H]2CC(OC(=O)[C@H](CO)c3ccccc3)C[C@H]1[C@@H]1O[C@@H]12` (stereo not given in full), the compound was called inactive in [1] and in assay [10]. Also, the Potency entry in [2], in assay [3], in assay [4], in [5], in [7] and in assay [8] was “inactive” in each case. The Potency result in assay [9] was “inactive”.
In the case of `O=C(O)c1nn(Cc2ccc(Cl)cc2Cl)c2ccccc12`, the outcome in [1], in assay [10] and in assay [6] was inactive. Besides, the Potency entry in assay [2], in [3], in assay [4], in assay [5], in assay [7] and in [8] was “inactive” throughout. For the same compound, in assay [9], the Potency entry was “inactive”.
With `CCN(CC)C(C)C(=O)c1ccccc1` (stereo not given), the result in assay [1] was inactive. The Potency result in assay [2], in assay [3], in assay [4], in [5], in [7] and in [8] was “inactive” in each case. Moreover, the Potency result in assay [9] is “inactive”.
For the compound `CCOC(=O)NC(O)C(Cl)(Cl)Cl` (stereo not given), the compound was classed as inactive in assay [1]. In addition, the Potency result in [2], in assay [3], in assay [4], in [5], in [7] and in assay [8] was “inactive” in each case. Also, the Potency entry in [9] was “inactive”.
Regarding `COc1ccc(CN2CCNCC2)c(OC)c1OC`, in [1], the call was inactive. For the same compound, the Potency entry in assay [2], in assay [3], in [4], in [5], in assay [7] and in [8] was “inactive” in each case. For the same compound, the Potency entry in assay [9] is “inactive”.
With `C1CN2CCC1CC2`, the call in [1] and in [6] was inactive. Also, the Potency entry in [2], in assay [3], in [4], in [5], in assay [7] and in [8] was “inactive” throughout. The Potency entry in assay [9] was “inactive”.
On to `CCN(CC)Cc1nccn1-c1ccc([N+](=O)[O-])cc1C(=O)c1ccccc1Cl`, for which the call in assay [1] was inactive. Also, the Potency entry in assay [2], in assay [3], in assay [4], in assay [5], in [7] and in assay [8] was “inactive” throughout. Moreover, the Potency entry in [9] is “inactive”.
Take `ClC1=C(Cl)C2(Cl)C(CBr)CC1(Cl)C2(Cl)Cl` (stereo not given): the compound was called inactive in assay [1] and in assay [10]. Moreover, the Potency entry in assay [2], in assay [3], in assay [4], in [5], in [7] and in assay [8] was “inactive” throughout. Besides, the Potency entry in [9] is “inactive”.
Take `Oc1ccc2[nH]cc(CCCCN3CC=C(c4ccccc4)CC3)c2c1`: the outcome in assay [1] was inactive. The Potency result in assay [2], in [3] and in [9] was “inactive” throughout. In addition, the Potency was 8.41 µM (active) in [4], 5.96 µM (active) in [5], 8.41 µM (active) in assay [7] and 2.99 µM (active) in [8].
Take `NC(=O)OCCCc1ccccc1`: the result in assay [1] and in assay [6] was inactive. The Potency entry in assay [2], in [3], in assay [4], in assay [5], in [7] and in [8] was “inactive” throughout. In addition, the Potency result in [9] was “inactive”.
With `CN1C(=O)CN=C(c2ccccc2)c2cc([N+](=O)[O-])ccc21`, the call in assay [1] and in [6] was inactive. The Potency result in assay [2], in assay [3], in assay [4], in assay [5], in [7] and in assay [8] was “inactive” each time. The Potency result in assay [9] was “inactive”.
In the case of `O=C(O)Cc1ccccc1`, the compound was called inactive in assay [1] and in assay [6]. Moreover, the Potency entry in assay [2], in assay [3], in assay [4], in assay [5], in assay [7] and in assay [8] was “inactive” each time. Further, the Potency entry in assay [9] is “inactive”.
As for `CNC(=O)NC(O)C(Cl)(Cl)Cl` (stereo not given), the call in assay [1] was inactive. Further, the Potency entry in [2], in assay [3], in [4], in [5], in [7] and in assay [8] was “inactive” each time. In assay [9], the Potency result was “inactive”.
For `NC(=O)CN1CCCC1=O`, the compound was classed as inactive in assay [1] and in assay [10]. The Potency entry in assay [2], in assay [3], in assay [4], in [5], in assay [7] and in assay [8] was “inactive” in each case. Also, in assay [9], the Potency result was “inactive”.
Turning to `CN1C[C@@H](NS(=O)(=O)N(C)C)C[C@@H]2c3cccc4c3c(cn4C)C[C@H]21`, the call in assay [1] was inactive. The Potency result in [2], in [3], in [4], in assay [5], in assay [7] and in assay [8] was “inactive” each time. Further, the Potency entry in [9] is “inactive”.
As for `O=c1n(Cl)c(=O)n(Cl)c(=O)n1Cl`, in assay [1], the outcome was inactive. Besides, the Potency entry in assay [2], in assay [3], in assay [4], in assay [5], in assay [7] and in assay [8] was “inactive” throughout. The Potency result in assay [9] was “inactive”.
Take `CCOP(=S)(OCC)O/N=C(\C#N)c1ccccc1`: the call in assay [1], in assay [10] and in assay [6] was inactive. Also, the Potency result in assay [2], in assay [3], in assay [4], in [5], in assay [7] and in assay [8] was “inactive” throughout. The Potency entry in assay [9] was “inactive”.
`C[C@]12CC[C@H]3[C@@H](CCC4=CC(=O)CC[C@@]43C)[C@@H]1CC[C@@H]2C(=O)O`: in assay [1], the compound was called inactive. For the same compound, the Potency entry in assay [2], in [3], in [4], in assay [5], in assay [7] and in assay [8] was “inactive” each time. Moreover, the Potency entry in assay [9] is “inactive”.
As to `CCOC(=O)c1cncn1C(C)c1ccccc1` (stereo not given), the outcome in assay [1] and in assay [10] was inactive. In addition, the Potency entry in assay [2], in [3], in assay [4], in [5], in assay [7] and in assay [8] was “inactive” in each case. Also, the Potency result in [9] is “inactive”.
Turning to `CC1=C2[C@H]3OC(=O)[C@@H](C)[C@@H]3CC[C@@]2(C)C=CC1=O`, the call in assay [1] was inactive. Also, the Potency entry in assay [2], in [3], in assay [4], in assay [5], in assay [7] and in [8] was “inactive” in each case. Moreover, in assay [9], the Potency entry is “inactive”.
For the compound `COC(=O)C1=CCCN(C)C1`, the outcome in assay [1] and in assay [6] was inactive. In addition, the Potency entry in [2], in [3], in [4], in [5], in assay [7] and in assay [8] was “inactive” in each case. Moreover, in assay [9], the Potency result is “inactive”.
Take `CCC1(CC)C(=O)NC(=O)NC1=O`: the compound was classed as inactive in assay [1] and in assay [6]. The Potency result in [2], in assay [3], in assay [4], in assay [5], in assay [7] and in assay [8] was “inactive” each time. In assay [9], the Potency entry was “inactive”.
With `CCN(CC)CCOC(=O)C(C)(c1ccccc1)c1ccccc1`, the call in assay [1] was inactive. Further, the Potency entry in assay [2], in [3], in assay [4], in assay [5], in assay [7] and in assay [8] was “inactive” each time. Further, the Potency entry in assay [9] was “inactive”.
